# Test results as given in ChEMBL document CHEMBL3988442, “University of Dundee, Small-Polar-MMV Screening Library” (2021).
# For some of these results: Results with a measured potency or affinity are listed apart.
# What was measured:
# Design in all cases: scale not given: direction of the effect not stated beside the values
# [1] = target: Protein translocase subunit SecA (Escherichia coli (strain K12)) (UniProt P10408); test: Assay to Identify E. coli SecA ATPase Inhibitors; format: functional; settings: 30 µM
# Protein translocase subunit SecA (Escherichia coli (strain K12)), sequence (P10408 whole entry): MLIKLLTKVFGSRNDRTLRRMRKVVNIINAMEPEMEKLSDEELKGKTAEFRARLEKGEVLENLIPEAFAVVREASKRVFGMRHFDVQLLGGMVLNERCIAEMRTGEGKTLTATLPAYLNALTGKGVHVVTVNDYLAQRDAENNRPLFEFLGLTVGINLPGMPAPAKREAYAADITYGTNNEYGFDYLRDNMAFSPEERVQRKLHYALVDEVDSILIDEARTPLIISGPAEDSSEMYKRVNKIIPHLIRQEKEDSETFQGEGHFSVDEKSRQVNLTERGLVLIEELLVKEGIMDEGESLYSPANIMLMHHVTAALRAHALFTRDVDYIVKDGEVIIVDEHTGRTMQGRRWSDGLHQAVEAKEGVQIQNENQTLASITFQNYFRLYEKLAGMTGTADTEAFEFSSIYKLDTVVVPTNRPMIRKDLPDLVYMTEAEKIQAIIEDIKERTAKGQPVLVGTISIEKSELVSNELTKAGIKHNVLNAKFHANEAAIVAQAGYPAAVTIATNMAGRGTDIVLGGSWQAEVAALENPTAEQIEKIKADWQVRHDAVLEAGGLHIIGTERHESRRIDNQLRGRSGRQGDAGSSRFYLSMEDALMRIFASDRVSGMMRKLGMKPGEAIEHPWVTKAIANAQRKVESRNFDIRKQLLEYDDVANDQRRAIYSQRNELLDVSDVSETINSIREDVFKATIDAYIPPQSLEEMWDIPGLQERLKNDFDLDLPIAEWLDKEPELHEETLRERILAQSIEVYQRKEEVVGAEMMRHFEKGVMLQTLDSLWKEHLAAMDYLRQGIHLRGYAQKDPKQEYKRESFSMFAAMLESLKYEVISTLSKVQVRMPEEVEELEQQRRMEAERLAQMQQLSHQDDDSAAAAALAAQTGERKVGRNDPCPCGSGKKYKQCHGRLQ
# [2] = target: T1, Ubiquitin-activating enzyme e1, putative (Leishmania donovani (strain BPK282A1)) (UniProt E9BSI1); test: Leishmania donovani Ubiquitin Activating Enzyme (LdE1); format: functional; settings: 30 µM
# T1 sequence (whole entry): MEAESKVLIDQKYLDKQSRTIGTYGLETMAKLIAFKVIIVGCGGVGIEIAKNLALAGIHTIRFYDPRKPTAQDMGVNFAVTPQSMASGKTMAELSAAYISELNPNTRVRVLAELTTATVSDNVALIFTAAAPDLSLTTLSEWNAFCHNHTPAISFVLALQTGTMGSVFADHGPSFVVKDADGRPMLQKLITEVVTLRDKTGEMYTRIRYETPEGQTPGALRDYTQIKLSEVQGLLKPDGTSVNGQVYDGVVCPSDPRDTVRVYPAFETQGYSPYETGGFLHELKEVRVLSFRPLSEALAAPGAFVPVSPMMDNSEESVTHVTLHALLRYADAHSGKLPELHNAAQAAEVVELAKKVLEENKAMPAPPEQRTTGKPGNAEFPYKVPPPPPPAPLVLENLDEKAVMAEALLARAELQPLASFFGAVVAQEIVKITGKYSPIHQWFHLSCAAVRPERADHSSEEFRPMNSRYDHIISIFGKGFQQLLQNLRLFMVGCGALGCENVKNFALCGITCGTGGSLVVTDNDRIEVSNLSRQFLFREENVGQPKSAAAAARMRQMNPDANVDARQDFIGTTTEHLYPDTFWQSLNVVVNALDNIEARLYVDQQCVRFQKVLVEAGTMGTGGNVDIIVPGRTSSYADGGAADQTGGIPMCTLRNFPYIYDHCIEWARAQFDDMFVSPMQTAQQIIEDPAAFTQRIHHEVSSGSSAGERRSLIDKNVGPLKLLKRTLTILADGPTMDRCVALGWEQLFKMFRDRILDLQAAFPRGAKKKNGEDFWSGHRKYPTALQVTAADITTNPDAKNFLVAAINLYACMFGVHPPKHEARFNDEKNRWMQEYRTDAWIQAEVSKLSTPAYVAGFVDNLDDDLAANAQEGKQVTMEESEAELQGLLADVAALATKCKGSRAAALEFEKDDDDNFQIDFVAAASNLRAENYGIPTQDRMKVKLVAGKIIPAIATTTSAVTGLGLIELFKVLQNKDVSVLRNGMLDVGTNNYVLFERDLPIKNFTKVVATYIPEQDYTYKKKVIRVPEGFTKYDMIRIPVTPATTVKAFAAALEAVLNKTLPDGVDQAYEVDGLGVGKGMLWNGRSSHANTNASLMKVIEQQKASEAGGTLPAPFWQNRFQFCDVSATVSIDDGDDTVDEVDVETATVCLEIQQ
# [3] = target: AMP-activated protein kinase, AMPK (Homo sapiens) (UniProt P54646+O43741+P54619+Q9UGJ0+Q9Y478+Q13131+Q9UGI9); test: AMP-dependent Kinase enzyme assay. An in vitro enzyme assay that detects ADP turnover that is directly proportional to AMPK activity. This uses naive AMPK that is activated during the assay with MK-8722; format: functional; settings: 30 µM
# [4] = target: Sialic acid-binding Ig-like lectin 9 (Homo sapiens) (UniProt Q9Y336); test: Hs-Siglec9 ALPHAscreen SOP 20170721; settings: 10 µM
# Sialic acid-binding Ig-like lectin 9 (Homo sapiens), sequence (Q9Y336 whole entry): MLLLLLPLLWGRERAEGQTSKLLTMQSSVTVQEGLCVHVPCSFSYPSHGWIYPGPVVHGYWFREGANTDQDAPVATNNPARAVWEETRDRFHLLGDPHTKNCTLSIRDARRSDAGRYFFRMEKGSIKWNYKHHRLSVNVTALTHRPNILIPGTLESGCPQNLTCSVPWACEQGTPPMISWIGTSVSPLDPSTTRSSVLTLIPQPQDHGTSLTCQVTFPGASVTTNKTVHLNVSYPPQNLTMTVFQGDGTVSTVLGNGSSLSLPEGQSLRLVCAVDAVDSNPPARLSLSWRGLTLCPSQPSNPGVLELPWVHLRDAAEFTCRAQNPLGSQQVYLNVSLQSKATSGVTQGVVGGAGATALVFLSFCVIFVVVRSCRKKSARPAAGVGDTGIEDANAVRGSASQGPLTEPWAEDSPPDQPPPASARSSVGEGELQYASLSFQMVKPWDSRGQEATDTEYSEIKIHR
# [5] = system: Trypanosoma cruzi; test: Trypanosoma cruzi phosphomannomutase and mannose-1-phosphate guanylyltransferase assay; format: functional; settings: 10 µM
# [6] = target: T2, Arginase-2, mitochondrial (Homo sapiens) (UniProt P78540); test: in vitro enzyme assay to detect the production of urea directly proportional to the activity of Arginase II; format: functional; settings: 33.3 µM; further: in the data most compounds retested in dose-response had high values
# T2 sequence (whole entry): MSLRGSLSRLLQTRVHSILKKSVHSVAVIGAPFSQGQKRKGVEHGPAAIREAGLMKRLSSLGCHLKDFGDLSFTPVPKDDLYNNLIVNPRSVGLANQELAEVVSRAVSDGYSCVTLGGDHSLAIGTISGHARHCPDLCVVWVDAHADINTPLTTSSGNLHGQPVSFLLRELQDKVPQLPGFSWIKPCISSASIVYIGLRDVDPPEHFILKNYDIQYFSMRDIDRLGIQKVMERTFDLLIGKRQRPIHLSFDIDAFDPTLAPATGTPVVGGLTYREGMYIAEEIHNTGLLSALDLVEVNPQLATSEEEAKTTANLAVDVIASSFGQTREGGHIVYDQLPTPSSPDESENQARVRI
# [7] = target: T3, Proteasome subunit beta (Trypanosoma cruzi) (UniProt O96673); test: Trypanosoma cruzi proteasome chymotrypsin-like activity (TcProtChymo) assay.; further: in the data most compounds retested in dose-response had high values; format: functional; settings: 9.37 µM
# T3 sequence (whole entry): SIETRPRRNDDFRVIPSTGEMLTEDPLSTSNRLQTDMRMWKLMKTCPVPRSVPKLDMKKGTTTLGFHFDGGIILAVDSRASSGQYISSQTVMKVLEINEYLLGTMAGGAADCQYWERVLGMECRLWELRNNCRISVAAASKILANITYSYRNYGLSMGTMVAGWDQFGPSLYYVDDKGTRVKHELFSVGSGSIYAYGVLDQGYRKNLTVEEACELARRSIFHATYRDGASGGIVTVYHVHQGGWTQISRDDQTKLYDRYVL
# [8] = species on record: Homo sapiens; test: To identify inhibition of the IFN signalling (Jak-Stat) pathway via expression of an eGFP reporter gene under the control of an IFN-stimulated response element (ISRE) containing MxA promoter.; format: functional; settings: 30 µM
# [9] = target: T4, Tyrosyl-tRNA synthetase, putative (Trypanosoma cruzi (strain CL Brener)) (UniProt Q4DSP6); test: Trypanosoma cruzi tyrosyl tRNA synthetase (TcYRS) _High Tyrosine SOP; format: functional; settings: 30 µM; further: in the data most compounds retested in dose-response had high values
# T4 sequence (whole entry): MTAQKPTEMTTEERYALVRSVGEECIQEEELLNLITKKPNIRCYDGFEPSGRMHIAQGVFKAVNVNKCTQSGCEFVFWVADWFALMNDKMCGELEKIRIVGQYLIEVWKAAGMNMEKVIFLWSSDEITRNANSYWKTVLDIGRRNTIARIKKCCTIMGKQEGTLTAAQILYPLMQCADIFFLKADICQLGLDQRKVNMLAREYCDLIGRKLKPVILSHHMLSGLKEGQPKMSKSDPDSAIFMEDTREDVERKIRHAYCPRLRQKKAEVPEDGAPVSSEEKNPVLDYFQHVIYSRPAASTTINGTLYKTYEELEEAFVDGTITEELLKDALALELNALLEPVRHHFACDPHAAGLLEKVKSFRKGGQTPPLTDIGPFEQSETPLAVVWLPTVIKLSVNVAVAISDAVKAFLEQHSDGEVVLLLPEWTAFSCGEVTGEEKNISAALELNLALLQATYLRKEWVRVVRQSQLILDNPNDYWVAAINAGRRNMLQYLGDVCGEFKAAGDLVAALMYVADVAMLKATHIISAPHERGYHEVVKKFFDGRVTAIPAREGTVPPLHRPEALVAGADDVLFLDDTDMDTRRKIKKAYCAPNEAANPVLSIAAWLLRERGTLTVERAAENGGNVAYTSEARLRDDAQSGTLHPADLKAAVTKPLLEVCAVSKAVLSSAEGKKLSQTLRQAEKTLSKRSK
# [10] = target: T4, Tyrosyl-tRNA synthetase, putative (Trypanosoma cruzi (strain CL Brener)); test: Trypanosoma cruzi tyrosyl tRNA synthetase (TcYRS) SOP; format: functional; settings: 30 µM
# [11] = target: Chromo domain-containing protein 1 (Saccharomyces cerevisiae (strain ATCC 204508 / S288c) (Baker's yeast)) (UniProt P32657); test: ScCHD-1 Enzyme Inhibition Assay; format: functional; settings: 30 µM; further: in the data most compounds retested in dose-response had high values
# Chromo domain-containing protein 1 (Saccharomyces cerevisiae (strain ATCC 204508 / S288c) (Baker's yeast)), sequence (P32657 whole entry, the tested form may be a part): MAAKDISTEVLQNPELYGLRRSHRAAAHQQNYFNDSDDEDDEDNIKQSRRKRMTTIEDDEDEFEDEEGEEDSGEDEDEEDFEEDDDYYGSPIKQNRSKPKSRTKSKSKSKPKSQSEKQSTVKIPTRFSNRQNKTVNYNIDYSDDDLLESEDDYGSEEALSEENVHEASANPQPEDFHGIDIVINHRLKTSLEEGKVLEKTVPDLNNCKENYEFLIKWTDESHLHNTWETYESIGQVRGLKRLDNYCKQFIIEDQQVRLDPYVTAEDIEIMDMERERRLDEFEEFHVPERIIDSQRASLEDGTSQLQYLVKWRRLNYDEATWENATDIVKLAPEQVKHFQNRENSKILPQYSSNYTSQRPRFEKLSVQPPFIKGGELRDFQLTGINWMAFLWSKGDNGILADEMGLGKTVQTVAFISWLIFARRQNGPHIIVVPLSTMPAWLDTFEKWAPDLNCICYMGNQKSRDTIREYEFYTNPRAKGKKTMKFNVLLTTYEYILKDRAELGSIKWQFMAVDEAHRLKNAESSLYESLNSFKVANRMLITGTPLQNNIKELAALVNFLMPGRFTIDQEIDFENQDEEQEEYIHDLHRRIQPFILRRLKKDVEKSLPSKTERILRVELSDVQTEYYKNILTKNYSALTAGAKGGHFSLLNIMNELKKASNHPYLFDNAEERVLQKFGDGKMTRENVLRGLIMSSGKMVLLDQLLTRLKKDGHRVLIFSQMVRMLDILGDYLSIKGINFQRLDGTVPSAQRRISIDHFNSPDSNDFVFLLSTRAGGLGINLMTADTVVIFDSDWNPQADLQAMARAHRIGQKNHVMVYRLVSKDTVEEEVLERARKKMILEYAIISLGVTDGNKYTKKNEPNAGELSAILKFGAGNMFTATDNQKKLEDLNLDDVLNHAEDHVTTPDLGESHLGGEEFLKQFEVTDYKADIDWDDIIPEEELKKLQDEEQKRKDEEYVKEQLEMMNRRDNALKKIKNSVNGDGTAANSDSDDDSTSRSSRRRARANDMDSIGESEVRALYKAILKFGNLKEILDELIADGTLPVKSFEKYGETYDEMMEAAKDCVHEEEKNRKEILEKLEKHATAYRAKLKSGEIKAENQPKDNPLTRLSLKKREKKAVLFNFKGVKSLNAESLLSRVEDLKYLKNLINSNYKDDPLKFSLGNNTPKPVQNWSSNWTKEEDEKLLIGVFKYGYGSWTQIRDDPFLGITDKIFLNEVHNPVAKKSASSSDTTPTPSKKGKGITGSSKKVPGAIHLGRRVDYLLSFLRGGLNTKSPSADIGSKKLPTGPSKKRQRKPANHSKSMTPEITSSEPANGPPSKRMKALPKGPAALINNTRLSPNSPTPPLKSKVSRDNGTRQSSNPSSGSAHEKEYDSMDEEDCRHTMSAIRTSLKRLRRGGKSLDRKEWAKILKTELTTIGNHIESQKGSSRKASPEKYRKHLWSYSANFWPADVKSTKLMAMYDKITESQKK
SMILES,Percent Effect [1] [%],Percent Effect [2] [%],Percent Effect [3] [%],Percent Effect [4] [%],Percent Effect [5] [%],Percent Effect [6] [%],Percent Effect [7] [%],Percent Effect [8] [%],Percent Effect [9] [%],Percent Effect [10] [%],Percent Effect [11] [%]
CCc1nc(C2CCCN2C(=O)CCNS(C)(=O)=O)no1 (stereo not drawn),-2.77,27,-4.56,-1.58,3.25,-2.03,19,21.8,7.92,23.2,-6.19
CC(C)OCCN1CCN(C(=O)c2cccc(CC#N)c2)CC1,-0.779,18.2,-4.35,-10.2,-8.99,4.27,11.2,18.6,4.85,9.76,-7.58
CNC(=O)[C@H]1CO[C@H]2CCN(Cc3ccc4ccccc4n3)C[C@H]2C1,-4.79,8.11,7.95,-3.25,-3.62,9.87,18.8,-14.1,2.16,15.4,1.01
COCCN(C)C(=O)Nc1ccc2c(ccn2CCOC)c1,-6.84,28.9,-12.8,0.86,6.33,-1.18,-0.0959,1.75,4.25,13,-17.1
COc1cc(C)nc(N2CCN(C(=O)c3ccc(Cl)o3)CC2)n1,-3.23,2.7,-4.07,-1.86,2.17,-0.802,-3.06,-0.0966,2.46,3.7,1.52
O=C(c1ccsc1)N1C[C@@H](CN2CCCC2)[C@@H](CO)C1,-10,2.67,-3.05,-2.17,-5.36,-5.21,4.71,2.13,-1.64,-1.24,-4.1
CC(OCC(F)(F)F)C(=O)N1CCCCC1 (stereo not drawn),-5.31,0,-0.316,-2.51,-0.783,-2.27,-1.77,19.4,1.07,2.5,0.868
O=C(Nc1cccc(CNCc2csc(Br)c2)c1)C1CC1,-8.41,23.7,-5.54,-1.24,5.32,2.16,7.19,37.8,3.45,25.9,-8.55
